The record followed here is PubChem BioAssay AID2156 (Johns Hopkins Ion Channel Center, 2009).

Structures are written as SMILES. The campaign covered roughly 310,000 compounds. About 3,400 (1.1%) were called active. Shown is part of a subset that was picked to be rich in actives. Unmarked numbers belong to inactive results.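 How the source made its calls: active means fluorescence ratio B-score at most minus 3 library SDs, with starting brightness B-score within 2 library SDs (cut at about -5.5 in these data); inactive means the rest, inconclusive results apart.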

For this assay, the target named is Potassium voltage-gated channel subfamily KQT member 2 (Rattus norvegicus) (UniProt O88943). Kind of assay: rat KCNQ2 potassium channel inhibitors, primary screen, cell-based, CHO-K1, FluxOR thallium flux, B-score (AID 2156). The conditions noted are these: 20 min, at 10 µM; active compounds read low.
Potassium voltage-gated channel subfamily KQT member 2 (Rattus norvegicus), sequence (O88943 whole entry, looked up): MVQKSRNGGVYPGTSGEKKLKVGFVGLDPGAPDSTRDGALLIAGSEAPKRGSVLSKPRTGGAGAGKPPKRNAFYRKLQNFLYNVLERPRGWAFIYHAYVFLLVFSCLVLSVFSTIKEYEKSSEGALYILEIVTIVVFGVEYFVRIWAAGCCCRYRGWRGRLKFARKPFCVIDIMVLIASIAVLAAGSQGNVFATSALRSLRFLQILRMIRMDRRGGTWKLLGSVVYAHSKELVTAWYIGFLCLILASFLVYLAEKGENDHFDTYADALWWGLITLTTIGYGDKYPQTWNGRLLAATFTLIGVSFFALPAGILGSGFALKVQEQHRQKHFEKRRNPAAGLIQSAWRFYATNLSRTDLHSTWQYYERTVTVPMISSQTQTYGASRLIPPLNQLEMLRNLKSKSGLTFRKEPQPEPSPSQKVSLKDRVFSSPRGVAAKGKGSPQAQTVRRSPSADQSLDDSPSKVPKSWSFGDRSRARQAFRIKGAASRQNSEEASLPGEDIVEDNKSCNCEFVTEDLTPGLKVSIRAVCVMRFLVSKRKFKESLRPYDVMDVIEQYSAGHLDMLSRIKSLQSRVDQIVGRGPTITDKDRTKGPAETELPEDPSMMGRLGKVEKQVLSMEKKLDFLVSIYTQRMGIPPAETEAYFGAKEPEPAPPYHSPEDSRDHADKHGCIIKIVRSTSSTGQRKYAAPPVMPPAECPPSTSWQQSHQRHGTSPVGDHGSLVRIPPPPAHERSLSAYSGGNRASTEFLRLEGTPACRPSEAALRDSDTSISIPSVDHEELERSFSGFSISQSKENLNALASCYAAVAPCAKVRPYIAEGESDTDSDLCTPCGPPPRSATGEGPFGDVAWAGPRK
In the case of `CCCCn1c(N)c(N(CCOC)C(=O)CSCC(=O)Nc2cccc(C)c2)c(=O)[nH]c1=O`, the B-score result is “inactive”.
With `O=C1[C@H]2[C@@H](c3ccc(F)cc3)N3C(=O)N(c4ccc(C(F)(F)F)cc4)C(=O)[C@@]3(Cc3ccccc3)[C@H]2C(=O)N1C1CCCCC1`, the B-score is -0.02.
Regarding `Cc1cc(Cl)c2oc(C(=O)NC(C)c3ccncn3)c(C)c2c1` (configuration not stated), the B-score result is “inactive”.
With `Nc1ccccc1SC(C[N+](=O)[O-])c1ccccc1` (configuration not stated), the B-score was -7.63 (active).
Next, `O=C(c1ccc(F)c(S(=O)(=O)N2CCOCC2)c1)N(CCc1ccccc1)Cc1ccccc1`: -2.85.
For `Cc1ccc(Cl)c(OCC(=O)N(C)CC(=O)Nc2ccc(N3CCOCC3)cc2)c1` the value was “inactive”.
Next, `Cc1ccccc1OCc1nnc(SCC(=O)N2c3ccccc3Sc3ccc(Cl)cc32)o1`: -7.73 (active); `COc1ccccc1CNC(=O)COn1nnc2ccc(S(=O)(=O)N3CCOCC3)cc21`: “inactive”.
Regarding `COc1ccc(-c2nc(N)ncc2-c2ccc(Cl)cc2)c(O)c1`, the B-score was -0.21.
Turning to `Cc1ccc(N2C(=O)C3C(c4ccccc4)(C2=O)C3(c2ccccc2)c2ccccc2)cc1` (configuration not stated), the B-score was -9.48 (active).
For the compound `Cc1c(CN2CC[C@@H](N3CCN(c4ccccn4)CC3)[C@H](O)C2)[nH]c2ccc(F)cc12`, the B-score is -0.01.
Turning to `O=C(/C=C/c1ccccc1)N/C(=C/c1ccccc1)C(=O)Nc1ccccc1O`, the B-score was -0.61.
For `CCC1CCC/C1=N\NC(=O)c1ccc(Cl)cc1` (configuration not stated) the value was “inactive”; for `Cc1ccc(-c2nnc(C)c(N3CC(C)OC(C)C3)n2)cc1` (configuration not stated), -0.19.
Next, `COC(=O)C1=C(C)N(C(C)c2ccccc2)C(=O)/C1=C\c1ccco1` (configuration not stated): -8.53 (active); `CCCn1c(SCC(=O)Nc2cccc(C(=O)OCC)c2)nnc1-c1ccoc1C`: -0.31.
Take `CC(C)CC(N=C1NC(C)(C)Cc2ccccc21)C(=O)O` (configuration not stated): the B-score was -0.08.
On to `CCCCCCCNC(=O)C1(CC2CC(c3cccc(Br)c3)=NO2)CCN(C(=O)c2cc(OCC)c(OCC)c(OCC)c2)CC1` (configuration not stated), for which the B-score is -2.53.
On to `CC(OC(=O)CNC(=O)c1cccc(F)c1)C(=O)NC1CCCCC1C` (configuration not stated), for which the B-score result was “inactive”.
Take `CCOc1ccc(NC(=O)CN(C)C(=O)c2c(C)noc2C)cc1OCC`: the B-score was -0.82.
As for `CC1(c2cccc([N+](=O)[O-])c2)CC(C)(C)N(C(=O)c2ccccc2)c2ccccc21` (configuration not stated), the B-score is -7.53 (active).
In the case of `O=C(NCC(c1ccco1)N1CCc2ccccc2C1)c1ccccc1Cl` (configuration not stated), the B-score was -1.22.
For `CCc1nc(SCC(=O)NNC(=O)c2ccc(C)cc2)c2ccccc2n1` the value was -1.77; for `Cn1cccc1C(=O)NNC(=O)COc1ccc(Br)cc1`, -0.05; for `Cc1ccc(C2=N/C(=C\c3ccc(OS(=O)(=O)c4ccc(C)cc4)cc3)C(=O)O2)cc1`, -7.24 (active).
For `Cc1cccc(NC(=O)C2CCCN2S(=O)(=O)c2ccc(F)cc2)c1C` (configuration not stated), the B-score was -3.21.
`O=c1[nH]c(CSc2ncc(-c3ccc(F)cc3)n2Cc2ccco2)nc2ccccc12`: the B-score entry was “inactive”.
Take `CC1CN(c2nc(Nc3ccccc3)nc(N)c2[N+](=O)[O-])CC(C)O1` (configuration not stated): the B-score was -0.73.
In the case of `O=C(NCc1ccccc1)C(c1ccco1)N(C(=O)c1csnn1)c1ccccc1F` (configuration not stated), the B-score is -6.27 (active).
As for `COc1ccc(Cc2nnc(SCC(=O)N(c3ccccc3)C(C)C)n(N)c2=O)cc1`, the B-score is -2.15.
Next, `COc1ccc(C(CNC(=O)COc2ccccc2OC)N2CCCCC2)cc1` (configuration not stated): “inactive”.
Take `CC(C)n1c(NCc2c[nH]c3ccccc23)nc2ccccc21`: the B-score was -8.14 (active).
Turning to `CCN1CCN(c2ccc(S(=O)(=O)N3CCCCC3)cc2NC(=O)c2cccc(NC(C)=O)c2)CC1`, the B-score entry was “inactive”.
On to `CN(CC(=O)Nc1ccccc1Cl)C(=O)c1ccccc1SCC(=O)N1CCCC1`, for which the B-score was -0.59.
For `Cc1cc(C)c(NC(=O)C[N+](C)(C)CC(O)COc2cccc3ccccc23)c(C)c1` (configuration not stated) the value was “inactive”.
Next, `Cc1ccc(S(=O)(=O)N2CCN(C(=O)Cc3sc(C)nc3-c3ccc(F)cc3)CC2)c(C)c1`: -0.7; `CCOC(=O)C(C)Sc1nc2ccccc2c(=O)n1CC1CCCCC1` (configuration not stated): -10.1 (active); `CC(Oc1ccc(F)cc1)C(=O)Nc1ccccc1C(=O)NC1CC1` (configuration not stated): -1.68.
For the compound `CCN(CC)CCOc1ccc2c(c1)C(=NNC(=O)c1ccccn1)c1cc(OCCN(CC)CC)ccc1-2`, the B-score is -7.1 (active).
Take `COC(=O)[C@H](C)[C@H]1C[C@]1(C)[C@H](NC(=O)OCc1ccccc1)c1ccccc1`: the B-score was -3.52.
With `CCN1C(=O)[C@@H]2[C@@H](c3ccc(-c4ccc(OC)cc4)c(OC)c3)N3CCC[C@@]3(C(=O)OC)[C@@H]2C1=O`, the B-score result is “inactive”.
For `CCOC(=O)c1sc(=S)n2c1[nH]c(=O)c1ccc(C(=O)OC)cc12`, the B-score result was “inactive”.
Consider `O=[N+]([O-])c1cc(Cl)cc(/C=N/NC(=S)Nc2cc(S(=O)(=O)N3CCOCC3)ccc2Cl)c1O`, for which the B-score was -8.14 (active).
With `CCN(CC)c1ccc(NC(=O)c2ccc(=O)[nH]c2)cc1S(=O)(=O)Nc1ccc(OC)cc1`, the B-score was -0.01.
Take `CCOC(=O)c1sc(=NC(=O)c2ccc(Br)cc2)n(C)c1C`: the B-score entry was “inactive”.
With `CC(C)Nc1nnc(SCC(=O)/C=C2\N(C)c3ccccc3C2(C)C)s1`, the B-score result is “inactive”.
For `COc1cc(Cl)ccc1OCc1cc(C(=O)N2CC[C@@H]3CCCC[C@H]3C2)no1` the value was -3.02; for `Cc1ccc(S(=O)(=O)N2CCN(C(=O)c3ccc(-n4cncn4)c([N+](=O)[O-])c3)CC2)cc1`, -0.29.
Take `CCOc1ccc(NS(=O)(=O)c2ccc(C(=O)NCC(c3ccccc3OC)N3CCCC3)cc2)cc1` (configuration not stated): the B-score is -1.58.
`Cc1nc2ccccc2c(-c2ccccc2)c1C(=O)c1ccccc1`: the B-score was -9.15 (active).
As to `CC1(C)O[C@@H]2CC3C4C[C@H](F)C5=CC(=O)C=CC5(C)C4C(O)CC3(C)[C@]2(C(=O)CO)O1` (some centres not stated), the B-score entry is “inactive”.
As for `CC(C)OCCCNc1ncnc2c1[nH]c1ccc(F)cc12`, the B-score was -0.41.
Next, `CCc1ccc(OCC(=O)NCC(c2ccc(Cl)cc2)N2CCCCC2)cc1` (configuration not stated): -5.91 (active); `Clc1ccc(CSc2nnc(/C=C/c3ccccc3)o2)c(Cl)c1`: -5.38.
Take `CCN1C(=O)/C(=c2\s/c(=C3\Sc4ccccc4N3C)c(=O)n2C)N(C)C1=S`: the B-score result was “inactive”.
With `CCOC(=O)N1CCC(N(CCOC)C(=O)Nc2ccc(C)c(C)c2)CC1`, the B-score was -7.75 (active).
For `O=C(COC(=O)c1ccccc1)Nc1ccccc1Sc1ccccc1`, the B-score was -0.64.
Next, `CC(OC(=O)CCCOc1ccccc1)C(=O)Nc1ccc(Cl)cn1` (configuration not stated): “inactive”; `CC(=O)Nc1cccc(OCC(=O)/C=C2\N(C)c3ccccc3C2(C)C)c1`: -6.18 (active).
Turning to `Cc1ccc(CSCC(=O)N(C)CC(=O)Nc2ccc(C)cc2)cc1`, the B-score result was “inactive”.
On to `Cc1ccc(NC(=O)CN(C)C(=O)Cn2nnc(-c3ccccc3)n2)cc1`, for which the B-score result is “inactive”.
As for `CC1(C)C=Cc2c(ccc3c2OC[C@@H](c2ccc(O)cc2O)C3)O1`, the B-score is -5.7 (active).
For `CC1=CC(C)(C)Nc2ccc(OC(=O)C(Cc3ccccc3)N3C(=O)C4CCCCC4C3=O)cc21` (configuration not stated), the B-score is -7.42 (active).
Take `O=C(COc1cccc(Cl)c1)NCc1ccccc1`: the B-score result was “inactive”.
Turning to `O=C(c1ccccc1)c1cc(-c2ccccn2)c(N2CCOCC2)s1`, the B-score is -0.1.
As for `Cc1ccc(N=C2SCCCN2C(=O)c2cccc(N3C(=O)CCC3=O)c2)cc1Cl`, the B-score result is “inactive”.
In the case of `COc1cccc(NC(=O)CSc2nccn(-c3ccc4c(c3)OCCO4)c2=O)c1`, the B-score was -2.03.
For `Cc1c(C(=O)NCCCc2ccccc2)cccc1[N+](=O)[O-]` the value was -1.07; for `Cn1c(-c2ccc(F)cc2)cnc1SCC(=O)NNC(=O)Cc1ccccc1`, “inactive”; for `Cc1ccc(C(=O)NNC(=O)C(C)Oc2ccc3ccccc3c2)o1` (configuration not stated), “inactive”.
For the compound `Cc1cccc(N2CC(C(=O)Nc3ccccc3N3CCCC3)CC2=O)c1C` (configuration not stated), the B-score entry is “inactive”.
For the compound `COCCNC(=O)COc1ccc(N(C)S(=O)(=O)c2ccc3ccccc3c2)cc1`, the B-score entry was “inactive”.
As for `CCCCn1c(N)c(N(CCOC)C(=O)c2cccc(S(=O)(=O)N(C)c3ccccc3)c2)c(=O)[nH]c1=O`, the B-score was -0.06.
With `CC(C)n1c(COc2ccccc2)nc2ccccc21`, the B-score is -0.24.
As for `Cc1cccc(N=C2SC(C)CN2C(=O)CN2C(=O)NC3(CCCC3)C2=O)c1` (configuration not stated), the B-score is -1.04.
Regarding `O=C(Nc1ccccc1N1CCCC1)c1ccc(F)c(S(=O)(=O)N2CCOCC2)c1`, the B-score is -0.88.
Consider `Clc1cccc(-c2nc3nc4ccccc4nc3n2Cc2ccco2)c1`, for which the B-score was -9.06 (active).
With `COc1ccc(Cl)cc1NS(=O)(=O)c1cccc(C(=O)NC2CCC(O)CC2)c1` (configuration not stated), the B-score entry was “inactive”.
Next, `COc1ccc(-c2cnc(SCCNC(=O)c3ccc4c(c3)OCO4)[nH]2)cc1`: “inactive”.
In the case of `Cc1ccc(NC(=O)CSc2nnc(COc3ccccc3C)o2)cc1`, the B-score result is “inactive”.
As to `Cc1ccc(OCCNC(=O)CCNS(=O)(=O)c2ccc(Br)cc2)cc1`, the B-score entry is “inactive”.
Consider `C=CS(=O)c1sc(Cl)c(N2CCOCC2)c1[N+](=O)[O-]` (configuration not stated), for which the B-score was -15.5 (active).
With `Clc1ccccc1SCc1nc2ccccc2[nH]1`, the B-score is -5.77 (active).
Regarding `CCOC(=O)c1c(NC(=O)CN2C(=O)NC3(CCC(C)CC3)C2=O)sc(C)c1CC` (configuration not stated), the B-score entry is “inactive”.
`CCCCn1c(N)c(N(CC(C)C)C(=O)c2cnc(C)cn2)c(=O)[nH]c1=O`: the B-score result was “inactive”.
With `COCCNC(=O)COc1ccccc1C`, the B-score is -1.11.
Turning to `Cc1cc(OCC(=O)N(C)c2c(N)n(Cc3ccccc3)c(=O)[nH]c2=O)c(C(C)C)cc1Cl`, the B-score was -0.02.
In the case of `CCN(CC)S(=O)(=O)c1ccc(N2CCOCC2)c(NC(=O)C2CSC3(C)CCC(=O)N23)c1` (configuration not stated), the B-score result is “inactive”.
Regarding `Cc1c(C)n2c(SCC(=O)N3CCCC3)nnc2[nH]c1=O`, the B-score was -0.73.
For the compound `O=C(c1ccccc1)c1ccc(C(=O)N2CCN(c3ccccc3)CC2)cc1`, the B-score was -0.65.
With `COc1ccc(NC(=O)CN(C)C(=O)c2ccc(NC3CC3)c([N+](=O)[O-])c2)cc1`, the B-score entry was “inactive”.
`COc1ccc(S(=O)(=O)N2CCOC23CCN(S(=O)(=O)c2ccc([N+](=O)[O-])cc2)CC3)cc1`: the B-score is -0.03.
